Shown are actives, neighbours in structure and some others; about 4.8% of the full set was active somewhere.
SMARCA2 activ = increases SMARCA2 function in MMTV reporter cells | MG213 cells, MMTV-luciferase reporter, dexamethasone, overnight | activation, % at 9.1 µM | actives 1% (n = 370,000) | AID 652017; in the data active = activation above about 7.8%
hcDAF-12 act = activates DAF-12 receptor from parasite H. contortus. HEK293 hcDAF-12 lit1-tk-luc reporter, luminescence; 0% DMSO, 100% Δ7-dafachronic acid. actives 1.4% (n = 370,000). AID 652067. activation, % at 6.8 µM;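 active = activation above the mean of all tested compounds plus 3 SD, cut at about 5.5% in these data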
DAX1 inh-1 = NR0B1 (DAX1) inhibition. P51843. HEK293 Gal4-DAX1 luciferase reporter, luminescence. inhibition, % at 6.75 µM. actives 0.99% (n = 340,000). AID 504766;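 active = inhibition above the mean over all tested compounds plus 3 SD, cut at about 4.2% in these data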;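 also: inhibition shows as a rise in luminescence from relieved DAX1 repression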
Target sequence (P51843 207-470 limits assumed): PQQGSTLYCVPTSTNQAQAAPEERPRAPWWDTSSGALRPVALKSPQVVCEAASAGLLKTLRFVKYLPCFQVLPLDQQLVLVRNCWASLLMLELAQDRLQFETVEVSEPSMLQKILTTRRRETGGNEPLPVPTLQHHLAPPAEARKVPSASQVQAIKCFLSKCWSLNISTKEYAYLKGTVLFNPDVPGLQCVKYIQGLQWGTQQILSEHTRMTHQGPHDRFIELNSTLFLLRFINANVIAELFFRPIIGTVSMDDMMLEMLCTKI
DAX1 inh-2 = DAX1 (NR0B1) inhibition, primary screen | HEK293T StAR-luciferase reporter, SF-1/DAX-1 repression relief | inhibition, % at 6.8 µM | actives 1.1% (n = 370,000) | AID 652010;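 active = inhibition above the mean over all tested compounds plus 3 SD, cut at about 3.6% in these data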;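 also: higher inhibition means more luminescence from relief of DAX-1 repression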
hgDAF-12 ag = hgDAF-12 agonism, primary luciferase screen | actives 1.8% (n = 370,000) | HEK293 GAL4-hgDAF12 UAS-luciferase reporter, agonist luminescence; normalized to butyrate control | activation, % at 6.8 µM;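 active = activation above a cutoff set at the mean of all screened compounds plus 3 SD, cut at about 10% in these data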
ssDAF12 agonist = S. stercoralis DAF-12 activation, primary screen | HEK293 ssDAF-12/GRIP1 lit1-tk-luc reporter, luminescence; % of 3 µM dafachronic acid response | activation, % at 6.8 µM | actives 1% (n = 370,000) | AID 652126;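 active = activation above the mean over all tested compounds plus 3 SD, cut at about 0.9% in these data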
Numbers stand for hits; i = inactive; nt = no result given.

SMILES | SMARCA2 activ | hcDAF-12 act | DAX1 inh-1 | DAX1 inh-2 | hgDAF-12 ag | ssDAF12 agonist
Cc1oc(-c2ccc(Cl)cc2)nc1CS(=O)CC(=O)NCc1ccco1 (stereo not drawn) | i | i | i | i | 10.8 | i
O=C(CCCCl)N1CCc2[nH]c3ccccc3c2C1 | i | 5.6 | i | i | i | i
COc1ccc(NC(=O)c2ccccc2F)cc1Cl | i | i | i | i | 11 | i
CCOC(=O)c1ccc(N/C=C/C(=O)c2ccc(OC)c(OC)c2)cc1 | i | i | i | i | i | i
O=C(CN1C(=O)c2ccccc2S1(=O)=O)NCc1ccc(F)cc1 | i | i | i | i | i | i
Nc1nc(SCc2ccccc2)cc(SCc2ccccc2)n1 | i | i | i | i | 12 | i
COc1ccc(CCC(=O)Nc2sccc2C#N)cc1 | i | i | nt | i | 12 | i
O=C(NC1CCN(C(=O)NCc2ccccc2)CC1)c1ccccc1 | i | i | i | i | i | i
O=C(Cn1nnc(-c2ccccc2)n1)Nc1ccc2c(c1)OCO2 | i | i | i | i | i | i
CCCCCCOc1ccc(/C(N)=N/O)cc1 | i | i | i | i | 10.8 | i
COC(=O)C1=C(C)N(Cc2ccc(Cl)cc2)C(=S)NC1c1ccc(OC)cc1 (stereo not drawn) | i | i | nt | i | i | i
NC(=O)c1cc(N)ccc1N1CCCC1 | i | i | i | i | i | i
CCOc1ccccc1NC(=O)C1CCCN(S(=O)(=O)c2ccc3c(c2)CCCN3C(C)=O)C1 (stereo not drawn) | i | i | i | i | i | i
CCOc1ccc(-n2c(SCC(=O)Nc3ccc(S(=O)(=O)Nc4cc(C)nc(C)n4)cc3)nnc2-c2ccc(OC)cc2)cc1 | i | i | nt | i | i | i
Cn1cnc([N+](=O)[O-])c1Cl | i | i | nt | i | i | i
O=C1CCC(C(=O)N(CCO)Cc2ccccc2)CN1CCc1cccc(F)c1 (stereo not drawn) | i | i | i | i | i | i
O=C(Nc1ccc2c(c1)CCC2)C1COc2ccccc2O1 (stereo not drawn) | i | i | i | i | 11.6 | i
CCOc1ccc(CC(=O)C2C(=O)CC(C)(C)CC2=O)cc1OCC | i | i | 4.4 | i | i | i
O=C(NCc1ccccc1)c1ccc(N2CCC3(CC2)CC(c2ccc(Cl)cc2)=NO3)c([N+](=O)[O-])c1 | i | i | i | i | i | i
Cc1ccc(-c2nc3cc(N)ccc3o2)c(C)c1 | i | i | i | i | 12 | i
CCCCNC(=O)C1CCN(Cc2ccc(OCc3ccccc3)cc2)CC1 | i | i | i | i | 11 | i
C/C(CC(=O)Nc1cccc(Cl)c1Cl)=N\NC(=O)C(=O)NC1CCCCC1 | i | i | i | i | i | i
O=C(Nc1ccccc1)c1ccc2snnc2c1 | i | i | i | i | i | i
CC(=O)c1c(C)[nH]c(C(=O)Nc2nccs2)c1C | i | i | i | i | 12 | i
Cc1cnc(NC(=O)c2ccncc2)s1 | i | i | i | i | i | i
SMILES | SMARCA2 activ | hcDAF-12 act | DAX1 inh-1 | DAX1 inh-2 | hgDAF-12 ag | ssDAF12 agonist
O=C1C(=Cc2ccc(F)cc2)Cc2ccccc21 | i | i | nt | i | i | i
Brc1ccc(-c2nnc(Cc3ccccc3)o2)cc1 | i | i | nt | i | i | i
Cc1onc(-c2ccccc2Cl)c1C(=O)NC(=S)NCCc1ccccc1 | 8.6 | i | i | i | i | i
O=C(CSc1nnc(-c2cccnc2)o1)c1cc2ccccc2oc1=O | i | i | i | i | 12 | i
CCOc1ccc(CC(=O)C2C(=O)CCCC2=O)cc1OCC | nt | nt | i | nt | nt | nt
COC(CNC(=O)[C@H](Cc1ccccc1)NC(C)(C)C(=O)NC1CCCCC1)OC | nt | i | nt | nt | i | i
Cc1ccc(Cn2ncc3c(NCCN(C)C)ncnc32)cc1 | i | i | i | i | i | i
O=c1c2cc(N3CCOCC3)ccc2[nH]c(=S)n1CC1CCCO1 (stereo not drawn) | i | i | i | i | i | 0.9
O=C(Nc1nc2cc3c(cc2s1)OCO3)c1cccc(N2C(=O)CCC2=O)c1 | i | i | i | i | i | i
CC(C)NC(=O)c1cc(C2CCCCN2S(=O)(=O)c2ccc(F)cc2F)on1 (stereo not drawn) | i | i | nt | i | i | i
Nc1ccccc1-c1nnc(-c2ccccc2N)n1N | i | 6.0 | i | i | i | 2.0
COC(=O)c1ccc(NC(=O)CN(c2ccc(OC)cc2)S(C)(=O)=O)cc1 | i | i | i | i | 11.8 | i
CCOC(=O)c1[nH]c2ccccc2c1NC(=S)Nc1cc(C)ccc1C | i | 6.1 | i | i | i | i
COC(=O)c1ccc(COc2ccc(NC(C)=O)cc2)o1 | i | i | i | i | i | i
Cc1c(OCC(=O)N[C@@H](Cc2ccccc2)C(=O)O)ccc2c1oc(=O)c1ccccc12 | i | i | 4.5 | i | i | i
COc1ccc(C(=O)NCc2nnc(SCC(=O)N3CCCc4ccccc43)o2)cc1OC | i | i | i | i | i | i
Cn1c(COc2ccccc2)nnc1SCC(=O)NC1CCCC1 | i | i | i | i | i | i
CCCCNC(=O)C[C@H]1C[C@@]2(C(=O)OC)C(=C[C@H](C3CCCC3)O[C@@H]2C)N(Cc2ccco2)C1=O | 7.8 | i | nt | i | i | i
CCCOc1ccc(-c2nc(=S)[nH][nH]2)cc1 | i | i | 4.5 | i | i | i
Cc1noc(C)c1NC(=O)NC(c1ccccc1)c1ccccc1 | i | i | i | i | i | i
O=C(NC1CCCC1)c1cc(-c2ccc(Cl)c(Cl)c2)on1 | i | i | i | i | i | i
Oc1ccccc1-c1ccn[nH]1 | i | i | i | i | i | i
CC(C)CC(NC(=O)c1ccccc1)C(=O)OCC(=O)Nc1ccc(S(N)(=O)=O)cc1 (stereo not drawn) | i | i | 4.5 | i | i | i
CC(C)n1cc(/C=N/Nc2ccc(Cl)c(C(=O)O)c2)c2ccccc21 | nt | nt | 4.5 | nt | nt | nt
S=C(SCc1c(Cl)cccc1Cl)N1CCSCC1 | i | i | nt | i | i | i
SMILES | SMARCA2 activ | hcDAF-12 act | DAX1 inh-1 | DAX1 inh-2 | hgDAF-12 ag | ssDAF12 agonist
COc1ccccc1CNC(=O)CCC1N=C2c3ccccc3N=C(SCC(=O)NCC3CCCO3)N2C1=O (stereo not drawn) | i | i | i | i | i | i
O=C1CSC(=S)N1N=Cc1c(O)ccc2ccccc12 | i | i | i | i | i | 1.0
Cc1cc(C(=O)Nc2ccc(N3CCOCC3)c(Cl)c2)c(C)o1 | i | i | 4.2 | i | i | i
Cc1ccc(C(=O)Nc2ccc(Cl)cc2C(F)(F)F)c(Cl)c1 | i | i | i | i | 12.6 | i
COc1ccc(C)cc1S(=O)(=O)NCC(c1ccc2c(c1)OCO2)N1CCN(C)CC1 (stereo not drawn) | i | i | i | 3.7 | i | i
CCc1noc(C)c1C(=O)Nc1ccc(-c2nnc3n2CCCCC3)cc1 | i | i | i | i | i | i
CC(=O)N/C(=C/c1ccccc1)C(=O)NC(Cc1ccccc1)C(=O)O (stereo not drawn) | i | i | i | i | 11 | i
